# Assay outcomes (PubChem BioAssay)
# LYPLA1 counter: LYPLA1 (human) inhibition in PME1 counter-screen. O75608. recombinant LYPLA1, FP-Rh probe fluorescence polarization. inhibition, % at 5.9 µM. 320,000 compounds, 0.16% hits;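 active means inhibition above the mean of all tested compounds plus 3 SD, set per campaign, cut at about 14% in these data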;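 further: inhibitors block serine hydrolase probe labeling of LYPLA1 so polarization falls; 0% = enzyme with DMSO and 100% = wells lacking LYPLA1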
# PREPL inhibitor: inhibits the human prolyl oligopeptidase-like enzyme. inhibition, % at 5.96 µM. 320,000 compounds, 0.68% hits. Q4J6C6. recombinant PREPL, fluorescence polarization activity-based probe;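 further: 0% = enzyme with DMSO and 100% = wells lacking enzyme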
# GSTO1 inh: counter-screen for RBBP9 inhibitors: inhibitors of human GSTO1 | 300,000 compounds, 1.1% hits | inhibition, % at 5.96 µM | AID 1974 | recombinant GSTO1, activity-based probe fluorescence polarization | P78417;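 active means inhibition above the campaign mean inhibition plus 3 SD, cut at about 35% in these data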;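 further: 0% = GSTO1-1 with DMSO and 100% = wells lacking GSTO1-1 enzyme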
# Target sequence (P78417 whole entry, looked up): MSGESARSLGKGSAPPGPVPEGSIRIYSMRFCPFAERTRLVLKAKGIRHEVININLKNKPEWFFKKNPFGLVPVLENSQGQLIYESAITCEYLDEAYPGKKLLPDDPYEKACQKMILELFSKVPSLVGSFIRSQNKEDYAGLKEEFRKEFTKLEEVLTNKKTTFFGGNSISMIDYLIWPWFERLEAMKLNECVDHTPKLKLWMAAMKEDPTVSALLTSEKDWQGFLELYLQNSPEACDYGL
# LYPLA2 counter: blocks human lysophospholipase 2, a PME1 counter-screen | O95372 | recombinant LYPLA2, FP-Rh probe fluorescence polarization | inhibition, % at 5.9 µM | 320,000 compounds, 0.38% hits | AID 2177;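 active means inhibition above the screen-wide mean plus 3 SD, limit set per campaign, cut at about 26% in these data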;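 further: 0% = LYPLA2 with DMSO and 100% = wells lacking LYPLA2 enzyme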
# Fam108B inh: counter-screen for RBBP9 inhibitors: inhibitors of mouse Fam108B | recombinant Fam108B, FP-Rh probe fluorescence polarization | inhibition, % at 9.51 µM | 300,000 compounds, 0.33% hits | AID 1947;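 active means inhibition above the screen mean inhibition plus 3 SD, computed separately per campaign, cut at about 18% in these data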;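 further: inhibitors lower polarization as less probe binds the enzyme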
# PME-1 primary: blocks human protein phosphatase methylesterase 1. recombinant PME-1, FP-Rh probe fluorescence polarization. inhibition, % at 5.9 µM. 320,000 compounds, 0.53% hits;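 active means inhibition above the campaign mean of all compounds plus 3 SD, cut at about 26% in these data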;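 further: competitive labeling of PME-1 active site by serine hydrolase directed probe; 0% = PME-1 with DMSO and 100% = wells lacking PME-1 enzyme; inhibitors block probe labeling so polarization falls and inhibition rises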
# PREPL inh cf: confirmation of human PREPL enzyme inhibitors | recombinant PREPL, fluorescence polarization activity probe | AID 2803 | shares compounds with PREPL inhibitor | inhibition, % at 5.96 µM | 2,000 compounds, 67% hits;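 further: 0% = protein with DMSO and 100% = wells lacking protein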
# The depositor's hits bear a star; nt = no result given. Only some compounds are listed: those with a hit (about 2% of all), similar ones and a draw of the others. Unless noted, no stated cut-off is given here; in the data, active means inhibition above about 43%; inactive means the rest.
SMILES,LYPLA1 counter,PREPL inhibitor,GSTO1 inh,LYPLA2 counter,Fam108B inh,PME-1 primary,PREPL inh cf
Cc1cccc(N2CCN(C(=S)Nc3ccc4nc(N5CCOCC5)cc(C)c4c3)CC2C)c1 (centres undefined),3,43*,2,4,-4,5,16
C#CCOCCOCCOCCNc1nc(N2CCN(C(=O)[C@H]([C@@H](C)CC)n3cc([C@@H](N)Cc4ccc(O)cc4)nn3)CC2)nc(N2CCN(C(=O)[C@H](Cc3cc4ccccc4[nH]3)n3cc([C@@H](N)C(C)CC)nn3)CC2)n1 (some centres undefined),0,53*,1,5,-4,2,48*
CCCn1c(=O)c(C(=O)NNC(=O)c2ccccc2Cl)c(O)c2ccccc21,-1,3,-4,-6,-1,3,nt
Cc1ccc(C(=O)NCC(=O)Nc2ccncc2)s1,-1,-2,-20,-5,-1,2,nt
O=C([O-])c1ccccc1-[n+]1c(-c2ccccc2)cc(-c2ccccc2)cc1-c1ccccc1,8,56*,6,6,7,0,46*
c1ccc2c(NCCc3c[nH]c4ccccc34)c3ccccc3nc2c1,6,50*,5,4,1,-81,57*
Clc1ccc(OCc2nn3c(C4CCCCC4)nnc3s2)cc1,-3,46*,3,5,-4,-1,33
COc1ccc(C(=O)NC(=S)Nc2ccccc2N2CCOCC2)cc1[N+](=O)[O-],0,35,-8,12,-1,8,nt
Cc1ccc(Nc2nc(N/N=C/c3c[nH]c4ccccc34)nc(N3CCOCC3)n2)cc1,-5,44*,-2,0,17,22,60*
COCc1c(C(=O)OCc2nnc(-c3ccc([N+](=O)[O-])cc3)o2)oc2ccccc12,nt,43*,nt,nt,nt,nt,40
O=C1C(NS(=O)(=O)c2ccccc2)=C(N2CCN(c3ccc(F)cc3)CC2)C(=O)c2ccccc21,1,59*,20,6,5,5,61*
CC(OC(=O)c1cc(=O)[nH]c2ccccc12)C(=O)NCc1ccccc1 (centres undefined),0,-1,-4,-3,4,-3,nt
COc1cccc(N2CCN(c3ncnc4c3[nH]c3ccc(F)cc34)CC2C)c1 (centres undefined),0,49*,-14,8,16,28*,47*
CCc1nc(N2CCN(C(C)=O)CC2)c2c3c(sc2n1)CC(C(C)(C)C)CC3 (centres undefined),1,8,-8,2,-1,-4,nt
Cc1nnc(SCC(=O)Nc2sc3c(c2C#N)CCCC3)[nH]c1=O,-2,18,-3,-10,-1,1,nt
O=C(NCCCN1CCN(Cc2ccccc2)CC1)C1CCN(c2nnc(-n3cccc3)s2)CC1,4,44*,6,13,0,-2,32
CCN(CC)CCn1c(=N)n(CC(O)c2ccc(OC)c(OC)c2)c2ccccc21 (centres undefined),-5,44*,3,2,-1,-3,43
Cc1ccc(S(=O)(=O)N(C)C)cc1NC(=O)CCc1ccccc1,2,3,8,0,3,8,nt
c1ccc(-c2nc(N3CCCCCC3)c3ccccc3n2)nc1,0,68*,17,3,-6,-1,65*
CCOC(=O)c1c(NC(=O)CN2CCCCC2)sc(CN(C)C)c1-c1ccccc1,4,-1,5,-2,-6,-3,nt
COc1ccc(C(=O)c2coc3ccc(O)c(CN4CCCC4)c23)cc1,-3,55*,6,1,3,-5,54*
O=C(C1=C[C@@H](c2ccccc2)C[C@@H](OCCCCO)O1)N1CCN(Cc2ccc3c(c2)OCO3)CC1,5,57*,7,2,-1,9,43
Cc1ccc(NC(=S)N2CCCC(O)C2)cc1 (centres undefined),2,-2,11,7,1,-1,nt
Nc1ccc(N2CCN(C(=O)c3ccco3)CC2)cc1,2,63*,5,8,3,-1,44*
CCOc1cc(CN2CCSCC2)ccc1O,3,8,18,6,0,-3,nt
CC(=O)c1cccc(NC(=O)C2CCN(C(=O)c3ccc([N+](=O)[O-])cc3)CC2)c1,0,-2,3,18,5,-3,nt
S=C(NCCOCCOCCNC(=S)Nc1ccccc1)Nc1ccccc1,2,2,6,6,0,8,nt
